Screens (PubChem)
Rows were chosen to be rich in hits. Some 8.9% of all compounds tested hit in one or more screens of this group.
KB-V1 cytotox: KB-V1 MDR subline cytotoxicity; AID 1347076; KB-V1 MDR cells viability, CellTiter-Glo, 72 h; Potency, µM (series often up to 46.1 µM), most hits filed as cytotoxic; hit rate 3.4% among 400,000; further: potency means the concentration at half of the fitted maximal effect; on the % scale 0 is the no-effect control and ±100 the full control effect; nearly all actives have a fitted effect of over 60% in size
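Drug-selected KB-V1 cells, grown in DMEM lacking phenol red with 10% FBS, receive compound titrations; after three days at 37 degrees C, surviving cell ATP is quantified by CellTiter-Glo luminescence and responses normalized and curve-fitted.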
MCF10A rereplic: induces DNA re-replication in MCF 10a normal breast cells | MCF 10A DNA re-replication, Hoechst nuclear intensity, 48 h | Potency, µM (highest dose often 46.1 µM), inactives show at the highest dose activity, positive = re-replication, actives largely listed as activators | hit rate 2.9% among 350,000 | AID 624296; further: potency means the concentration at half of the fitted maximal effect; % of control where 0% means no effect; nearly all actives have a fitted effect of over 50% in size
KB-3-1 tox: KB-3-1 parental cell cytotoxicity | KB-3-1 viability, CellTiter-Glo ATP luminescence, 72 h | Potency, µM (series often up to 46.1 µM), most hits filed as cytotoxic | hit rate 1.4% among 400,000; further: potency means the concentration at half of the fitted maximal effect; on the % scale 0 is the no-effect control and ±100 the full control effect; nearly all actives have a fitted effect of over 60% in size
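Luminescent ATP read-out (CellTiter-Glo) measures survival of drug-naive KB-3-1 cells after 72 h compound exposure at 37 °C. Titration series was screened from lowest to highest concentration, with DMSO vehicle plates as background controls.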
D3 ag: D3 dopamine receptor (human) agonism. P35462. D3R DiscoveRx beta-arrestin cells, luminescence, 90 min. max activation, %. hit rate 0.58% among 410,000. AID 652048; in the data active means max activation above about 30%; further: 0% is about no effect
Target sequence (P35462 whole entry, looked up): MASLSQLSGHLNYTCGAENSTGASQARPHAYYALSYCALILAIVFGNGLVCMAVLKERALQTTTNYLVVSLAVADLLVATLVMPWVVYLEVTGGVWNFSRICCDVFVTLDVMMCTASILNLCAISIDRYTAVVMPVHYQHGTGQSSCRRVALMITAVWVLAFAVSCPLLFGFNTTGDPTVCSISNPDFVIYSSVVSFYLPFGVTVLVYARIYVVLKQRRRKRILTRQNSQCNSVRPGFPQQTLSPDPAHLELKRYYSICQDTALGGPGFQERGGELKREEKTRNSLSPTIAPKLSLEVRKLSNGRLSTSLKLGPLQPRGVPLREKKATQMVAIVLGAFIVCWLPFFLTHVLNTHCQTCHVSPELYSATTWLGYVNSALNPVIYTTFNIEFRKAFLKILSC
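Agonist mode: compounds and dopamine controls were applied to plated cells for 90 min at 37 degrees C after an overnight attachment at 1500 cells/well. Luminescent read-out followed 30 - 60 minutes at room temperature with DiscoveRx detection reagent.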
DRD3 antagonist: antagonists of human D3 dopamine receptor. P35462. D3R cells, DiscoveRx beta-arrestin luminescence, antagonist mode; stronger effect = lower value. max response, negative = inhibition, %. hit rate 2.5% among 360,000. AID 652054; in the data active means max response below about -50%; inconclusive means no clear call, values can overlap the other calls; further: on the % scale 0 is the no-effect control and ±100 the full control effect
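Cells expressing the human receptor were seeded at 1500 cells/well, incubated overnight at 37 degrees C in 5% CO2, then exposed to library compounds with dopamine controls for 90 minutes at 37 degrees C before luminescent detection.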
SW480 rereplic: DNA re-replication induction in SW480 cells. SW480 DNA re-replication, Hoechst DNA content imaging, 48 h. Potency, µM (highest dose often 46.1 µM), inactives show at the highest dose re-replication activation, hits mostly activators. hit rate 1.8% among 340,000. AID 624297; further: potency means the concentration at half of the fitted maximal effect; % of control where 0% means no effect; nearly all actives have a fitted effect of over 55% in size
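SW480 cells exposed to compounds for 48 hr at 37 C, 5% CO2, then Hoechst-stained 40 min. Nuclear DNA content imaged by fluorescence scanning (405 nm excitation, 500-530 nm emission); re-replication scored as increased high-intensity nuclei.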
Active calls of the source: *; i = inactive; ? = inconclusive; / = no result shown; [ ] = remark or other dose. Unless noted, the call rests on the fitted dose curve; in most records, active means well fitted curve in the direction sought with a large enough effect; inconclusive means small, poorly fitted or top-dose-only effect, or another doubt; inactive means no such curve, though single readings can be large; an effect the other way counts as inactive or inconclusive.

SMILES | KB-V1 cytotox | MCF10A rereplic | KB-3-1 tox | D3 ag | DRD3 antagonist | SW480 rereplic
CC(=O)O[C@H]1C(=O)[C@@]2(C)C([C@H](OC(=O)c3ccccc3)[C@]3(O)C[C@H](OC(=O)[C@H](O)[C@@H](NC(=O)c4ccccc4)c4ccccc4)C(C)=C1C3(C)C)[C@]1(OC(C)=O)CO[C@@H]1C[C@H]2O (some centres not stated) | ? | ? | 0.058µM* | 4 | -22 | 2.1µM*
COc1ccc(Br)cc1C1NC(=O)c2c(sc3c2CCN(C)C3)N1 (configuration not stated) | i | 7% | i | -3 | 16 | 1%
Cc1ccc(Cl)cc1N1CCN(C(=O)c2cc(S(=O)(=O)N3CCCC3)cn2C)CC1 | / | / | / | -6 | / | /
N#CCCCCn1c(-c2cncs2)nc2ccccc21 | i | 0% | i | -3 | -56* | 0%
CCCCCNc1nc(N2CCCC2)c2c(c1C#N)CCN(C)C2 | 23µM* | 11µM* | ? | 1 | -66* | ?
O=C(NNC1=Nc2ccccc2SC1)c1ccc(Cl)cc1 | ? | ? | ? | -20 | -73* | 18µM*
O=C(c1ccc(N2CCN(C3CC(=O)N(Cc4cccs4)C3=O)CC2)cc1)c1cccnc1 (configuration not stated) | i | 0% | i | -2 | 18 | -1%
COc1ccc(C2=Nn3c(nnc3C3CCCCC3)SC2)cc1OC | i | 8% | i | 8 | 4 | 2%
C/C=C/c1ccc(OCCNCc2ccccc2)c(OC)c1 | i | 0% | i | -19 | -77* | ?
CC1CC(C)(C)Nc2ccc(OC(=O)c3ccco3)cc21 (configuration not stated) | ? | 15µM* | ? | 2 | 21 | ?
Cc1cccc(Nc2nc3ccccc3n3c(N)nnc23)c1 | / | / | / | 8 | / | /
Cc1ccc(CN2CCC(C(=O)c3ccc(F)cc3)CC2)cc1 | i | / | i | -13 | -122* | /
Cc1ccc(NC(=O)c2cc(S(=O)(=O)N3CCC4(CC3)OCCO4)ccc2F)cc1Cl | / | / | / | 2 | / | /
COc1ccc(C(=O)/C=C/c2ccsc2)cc1CSCC(=O)O | i | 18µM* | i | -7 | -11 | ?
CCCC(=O)NC(c1ccccc1)c1c(O)ccc2ccccc12 (configuration not stated) | i | 11% | i | 2 | -8 | 4%
CCOc1cc(-c2nc(C)c(C(C)=O)n2O)ccc1OCC(=O)Nc1cccc(C)c1 | ? | 1% | i | -4 | -5 | -2%
COc1ccc(Nc2nc3c(S(=O)(=O)c4ccc(C)cc4)nnn3c3ccsc23)cc1Cl | i | / | ? | 2 | / | /
CO/N=C(\C(=O)N[C@@H]1C(=O)N2C(C(=O)[O-])=C(C[N+]3(C)CCCC3)CS[C@@H]12)c1csc(N)n1 | / | -8% | / | / | / | -1%
O=c1c2ccccc2nc(-c2ccccc2)n1Cc1ccc(Cl)cc1 | i | 18µM* | i | -1 | 0 | 10%
CCN(CC(=O)Nc1ccc2c(c1)OCCO2)C(=O)C1CC(=O)N(c2ccc(OC)cc2OC)C1 (configuration not stated) | ? | 0% | i | -1 | 2 | -7%
CCC(CO)Oc1cc(NCc2ccccc2O)c2ncn(C(C)C)c2c1 (configuration not stated) | i | -16% | i | 50* | 183 | 1%
Cc1ccc(NC(=O)CSC2=NCCN2)cc1 | i | 21µM* | i | -8 | -23 | 15%
COc1ccc2c(c1)CC(NC(=O)Nc1cc(Cl)ccc1OC)CO2 (configuration not stated) | i | / | i | -28 | / | /
CCC(Cn1nnc2ccccc2c1=O)NC(=O)Nc1ccccc1Cl (configuration not stated) | i | / | i | -9 | / | /
Nc1ccc(N2CCN(c3cccc(Cl)c3)CC2)cc1 | 21µM* | 15% | ? | 3 | -4 | 17%
SMILES | KB-V1 cytotox | MCF10A rereplic | KB-3-1 tox | D3 ag | DRD3 antagonist | SW480 rereplic
Cc1nn(S(=O)(=O)c2ccc(C(C)(C)C)cc2)c(C)c1S(=O)(=O)N1CCC(C)CC1 | i | / | i | 3 | / | /
COc1ccc(C(=O)C2CCN(C(=O)c3ccco3)CC2)cc1 | 23µM* | 3% | i | 1 | 3 | 1%
O=C(c1ccco1)N1CCN(Cc2nnc(-c3cccc(Cl)c3)o2)CC1 | i | ? | i | 37* | -7 | -10%
CCOCCCNC(=O)c1cc2c(=O)n3cccc(C)c3nc2n1C | i | ? | ? | -5 | -16 | 0.65µM*
COCCN1CCN(C(=O)c2ccc3nc(Cc4ccc(OC)c(OC)c4)oc3c2)CC1 | ? | 17% | 4.6µM* | 3 | 14 | ?
Cc1cc(Cl)ccc1NC(=S)NCc1ccco1 | 21µM* | 0% | i | 2 | 23 | -4%
Cc1cccc(C(=O)Nc2sc3c(c2C(=O)N2CCCCC2)CCC(C)C3)c1 (configuration not stated) | ? | / | i | 4 | / | /
C[C@@H]1CN([C@H](C)CO)C(=O)CCCn2nncc2CO[C@H]1CN(C)Cc1ccc(C(F)(F)F)cc1 | i | / | ? | 6 | -9 | /
CCO[C@H]1OC(C(=O)N2CCN(C)CC2)=C[C@@H](c2ccc3c(c2)OCO3)[C@@H]1CCCO | i | 0% | i | -19 | -5 | -11%
CCOC(=O)c1cnc(SC)nc1Nc1cccc2ccccc12 | 12µM* | ? | i | 5 | 17 | 7%
Cc1ccc(CN2CC(C(=O)Nc3cc(C)ccn3)CC2=O)cc1 (configuration not stated) | ? | 16% | i | 5 | 1 | 29µM*
CCOC(=O)Cn1c(=O)n(CC2CCCO2)c2nc(-c3ccccc3F)nc(C(N)=O)c21 (configuration not stated) | ? | / | i | 6 | / | /
CCN(CC)c1ccc(C=Nc2cccc(S(=O)(=O)N3CCOCC3)c2)c(O)c1 | ? | -2% | i | 7 | 16 | -6%
Cc1ccc(C)c(N2CCN(C(=O)c3cc4cc5ccc(C)cc5nc4o3)CC2)c1 | i | / | i | 4 | / | /
COc1cc(C(=O)NCCC2=CCCCC2)cc(OC)c1OC | i | 4% | i | -8 | -62* | -4%
Nc1nc2cc3c(cc2cc1C(=O)NCc1ccc(F)cc1)OCO3 | i | / | 7.3µM* | 0 | -14 | /
